Results taken from PubChem BioAssay (NCI).
About 79,000 compounds went through this panel and 15% of them were active in at least one assay; those are over-represented in the sample as a whole. A number with no mark means an inactive call. Active and inactive are the calls of the source. Rule as the data show it: active = growth inhibition above about 70%; inactive = the rest.

How the values were obtained:
[1] = NCI Yeast Anticancer Drug Screen. Data for the rad50 strain (AID 155);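 also: 0% = growth of vehicle-only cultures of the same strain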; details: S. cerevisiae rad50 strain growth inhibition, hits give high values
Summary of the method: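 A DNA repair-deficient yeast mutant serves as the test organism; compound-induced growth inhibition is calculated against vehicle-treated cells.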

[2] = NCI Yeast Anticancer Drug Screen. Data for the mec2-1 strain (AID 157); details: S. cerevisiae mec2-1 strain, hits give high values
Summary of the method: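 Using mec2-1 yeast: add compound, measure growth, express inhibition versus vehicle-treated cultures.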

[3] = NCI Yeast Anticancer Drug Screen. Data for the sgs1 mgt1 strain (AID 161);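 also: 0% = growth of cultures given vehicle only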; details: S. cerevisiae sgs1 mgt1 strain, hits give high values
Summary of the method: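 Percent growth inhibition was derived by comparing compound-exposed mutant yeast with vehicle-exposed cultures. The strain carries alterations in DNA damage repair.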

[4] = NCI Yeast Anticancer Drug Screen. Data for the cln2 rad14 strain (AID 165);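 also: 0% = growth equal to vehicle treated cultures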; details: S. cerevisiae cln2 rad14 strain, hits give high values
Summary of the method: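 Yeast strain cln2 rad14, bearing defects in cell cycle control and DNA repair, serves as the test system; values reflect growth inhibition compared with vehicle.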

[5] = NCI Yeast Anticancer Drug Screen. Data for the bub3 strain (AID 167); details: S. cerevisiae bub3 mutant strain, hits give high values
Summary of the method: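 Inhibition values come from growth of compound-treated mutant yeast normalised to vehicle-treated controls.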

[6] = NCI Yeast Anticancer Drug Screen. Data for the mlh1 rad18 strain (AID 175); details: S. cerevisiae mlh1 rad18 strain growth inhibition, hits give high values
Summary of the method: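 Steps: expose repair-defective yeast to compound; measure growth; express inhibition against vehicle-treated controls.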

[7] = at 5.0 µM (retest, dose inferred, filed as 0.5)
[8] = at 50.0 µM (retest, dose inferred, filed as 5.0)

Compound	growth inhibition [1, 7]	growth inhibition [1, 8]	growth inhibition ([1]; at 50.0 µM)	growth inhibition [2, 7]	growth inhibition [2, 8]	growth inhibition ([2]; at 50.0 µM)	growth inhibition [3, 7]	growth inhibition [3, 8]	growth inhibition ([3]; at 50.0 µM)	growth inhibition [4, 7]	growth inhibition [4, 8]	growth inhibition ([4]; at 50.0 µM)	growth inhibition [5, 7]	growth inhibition [5, 8]	growth inhibition ([5]; at 50.0 µM)	growth inhibition [6, 7]	growth inhibition [6, 8]	growth inhibition ([6]; at 50.0 µM)
C=C1C(=O)OC2C1CC1OC2C(C)CCC/C(C)=C\CCC1(C)O (stereo not given)	2%	8%	92.5% (active)	2%	25%	92.8% (active)	2%	34%	94.1% (active)	-6%	-8%	91.8% (active)	-1%	8%	92.4% (active)	1%	20%	92.6% (active)
COc1cccc(CC2N(S(=O)(=O)c3ccc(C)cc3)CCC23C(=O)Nc2ccccc23)c1OC (stereo not given)	10%	94% (active)	91.8% (active)	2%	96% (active)	69.4%	10%	96% (active)	82.2% (active)	-3%	93% (active)	39%	-3%	96% (active)	80.7% (active)	3%	96% (active)	92.2% (active)
CC(C)(C)C(=O)/C=C/c1ccc2ccccc2n1	-135%	-119%	44.4%	-48%	-51%	51.1%	-62%	-35%	34.5%	-66%	-75%	8.6%	-67%	-73%	34.1%	-126%	-120%	77.8% (active)
CSc1nc(NN)cc(-c2ccccc2)n1	0%	23%	12.5%	24%	19%	50.3%	0%	57%	56.7%	2%	-2%	3.1%	-3%	68%	81.2% (active)	-1%	54%	79.3% (active)
Cc1c(Cl)cccc1N=NC(=O)NNc1cccc(Cl)c1C	1%	96% (active)	85.4% (active)	29%	96% (active)	82.1% (active)	-1%	97% (active)	74.5% (active)	29%	97% (active)	80.5% (active)	-12%	97% (active)	83.3% (active)	1%	98% (active)	81.5% (active)
O=C(Nc1ccccc1)c1cc(Cl)ccc1O	-12%	33%	62.8%	3%	46%	76% (active)	32%	61%	71.8% (active)	24%	33%	58.5%	25%	49%	74.7% (active)	21%	74% (active)	84% (active)
C[N+](C)(C)c1nc(N)nc2c1ncn2C1OC(CO)C(O)C1O (stereo not given)	9%	15%	29.5%	12%	-11%	6.5%	9%	3%	-40.6%	-20%	-2%	70.3% (active)	1%	-1%	-27.2%	5%	16%	11%
N#CC1=CN=C2C=CC=C3N=C(C(Cl)(Cl)Cl)N=C1N32	19%	93% (active)	49.9%	7%	97% (active)	39.3%	28%	97% (active)	87.2% (active)	2%	91% (active)	14.8%	-1%	89% (active)	20.3%	25%	95% (active)	76.8% (active)
CCCCN(CCCC)CCC(O)(c1ccc(OC)c2ccccc12)C(O)(CCN(CCCC)CCCC)c1ccc(OC)c2ccccc12 (stereo not given)	43%	99% (active)	99.2% (active)	-2%	100% (active)	99.7% (active)	60%	99% (active)	99.6% (active)	35%	99% (active)	98.9% (active)	39%	99% (active)	99.2% (active)	52%	99% (active)	97.5% (active)
CCCCCCCCCCCCCCCC[N+](C)(CCO)Cc1cnc[nH]1 (stereo not given)	97% (active)	98% (active)	90.2% (active)	97% (active)	99% (active)	87.4% (active)	98% (active)	99% (active)	90.8% (active)	98% (active)	99% (active)	86.8% (active)	99% (active)	99% (active)	88% (active)	94% (active)	98% (active)	88.6% (active)
CCOC(=O)C(CO)c1nc2c([nH]c1=O)c(=O)n(C)c(=O)n2C (stereo not given)	5%	18%	29.9%	14%	17%	43.5%	33%	60%	50.5%	-4%	5%	-2.95%	6%	39%	52.9%	17%	18%	83.5% (active)
Oc1c(Br)c(Br)c(O)c(Br)c1Br	12%	50%	98.9% (active)	7%	33%	99.2% (active)	7%	58%	94.5% (active)	5%	13%	37.5%	8%	42%	97.8% (active)	10%	35%	98% (active)
C1=NCCN=Cc2ccccc2NCCNc2ccccc21	3%	2%	55.2%	6%	-20%	58.6%	4%	41%	74.8% (active)	15%	23%	53.5%	6%	6%	43.5%	-3%	-2%	69%
COc1ccc2c(C)cc(N/N=C/c3ccc(OC)c4ccccc34)nc2c1	27%	98% (active)	89.7% (active)	51%	99% (active)	36.8%	66%	99% (active)	91% (active)	0%	99% (active)	35.5%	9%	99% (active)	52%	42%	98% (active)	39.9%
Oc1c(Br)cc(Cl)cc1C(c1cc(Cl)cc(Br)c1O)C(Cl)(Cl)Cl	0%	98% (active)	96% (active)	2%	99% (active)	98.2% (active)	3%	99% (active)	97.8% (active)	-5%	98% (active)	97.2% (active)	-1%	98% (active)	97.1% (active)	5%	98% (active)	90.8% (active)
Oc1c(Cl)c2ccccc2c2ccccc12	-2%	59%	98.6% (active)	56%	48%	99.2% (active)	1%	23%	99% (active)	-1%	24%	98.5% (active)	37%	76% (active)	93.5% (active)	8%	44%	98.7% (active)
O=C1c2ccccc2C(=O)c2sc(Nc3cccc(Cl)c3)nc21	93% (active)	98% (active)	89.6% (active)	93% (active)	99% (active)	92.2% (active)	92% (active)	99% (active)	93% (active)	54%	98% (active)	89.9% (active)	98% (active)	97% (active)	90.6% (active)	92% (active)	98% (active)	90.5% (active)
CC(=O)c1cc(-c2ccc(C)cc2)nc2c(C)cc(C)cc12	5%	15%	32.9%	5%	33%	60.5%	6%	32%	-9.2%	1%	41%	76.8% (active)	10%	40%	95.2% (active)	27%	41%	94.2% (active)
CN(C)c1ccc(C2C=C(c3ccccc3)Oc3ccccc32)cc1 (stereo not given)	97% (active)	96% (active)	96.7% (active)	94% (active)	96% (active)	97% (active)	97% (active)	97% (active)	96.9% (active)	92% (active)	94% (active)	95.8% (active)	93% (active)	97% (active)	95.8% (active)	95% (active)	96% (active)	96.8% (active)
Clc1ccc2oc(N3CCCCC3)nc2c1	4%	7%	98.8% (active)	-3%	-3%	99.2% (active)	2%	6%	99% (active)	2%	6%	98.2% (active)	8%	15%	99.2% (active)	4%	11%	98.7% (active)
